In the library only some 2.3% were active in any assay of this set; here they are far more common.
TWEAK-Fn14 inh – TWEAK-Fn14 signaling inhibition; TWEAK-stimulated Fn14 reporter cells, luciferase luminescence, 8 h; inhibition, % at 10 µM; 360,000 compounds, 2% hits; in the data active means inhibition above about 50%
KKLEB tox – counter-screen for CF NF-kB inhibitors: cytotoxicity. KKLEB CF airway cells viability, ATPlite luminescence, overnight; hits give low values; cells stimulated with P. aeruginosa culture filtrate. activity change (cytotoxicity), % at 5 µM. 360,000 compounds, 0.36% hits;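 active means corrected activity change at or below -50% at 5 µM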
HIF-2a inh – blocks HIF-2a reporter activity; 360,000 compounds, 0.72% hits; 786-0 RCC cells HIF-2a reporter, luciferase luminescence, overnight; inhibition, % at 18.8 µM; AID 624352;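 active means inhibition of the luminescence signal of 40% or more relative to plate controls, in a single-dose primary screen at 18.75 µM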
CF NFkB block – cystic fibrosis NF-kB activation inhibition; KKLEB NF-kB-GFP reporter, PAF-induced, GFP fluorescence overnight; inhibition, % at 5 µM; 360,000 compounds, 0.86% hits; AID 588850;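 active means at least 50% inhibition at 5 µM, scaled per plate between neutral and stimulator controls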;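 further: PAF is a Pseudomonas aeruginosa culture filtrate used as stimulus; plate controls were PAF-stimulated DMSO wells for no effect and unstimulated DMSO wells for full effect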
hiPSC survival – enhancers of human iPSC single-cell survival. hiPSC single-cell survival, ATPlite luminescence; 100% = ROCK inhibitor wells, 0% = DMSO. survival enhancement, % at 20 µM. 360,000 compounds, 0.044% hits. AID 602274; in the data active means survival enhancement above about 18%;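 further: cells exposed to compounds for 16 hours before the ATP read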
LGR2 inh – inhibitors of bursicon-induced Drosophila LGR2 receptor cAMP signaling; inhibition, % at 9.99 µM; 380,000 compounds, 0.35% hits; AID 720647; HEK293 LGR2, CRE-luciferase, bursicon-stimulated, 4 h;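 active means drop in luminescence signal, shown as inhibition above about 50% in the replicate tests, limit read from the data, passing the limit was not always enough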;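 further: agonist challenge used bursicon conditioned medium at about half maximal strength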
* = called active by the depositor; ? = inconclusive; / = no result given; ! = repeats disagree.

SMILES	TWEAK-Fn14 inh	KKLEB tox	HIF-2a inh	CF NFkB block	hiPSC survival	LGR2 inh
Cn1c(C=O)c(-c2ccc3cc[nH]c3c2)c2ccccc21	66*	-17	-26	44	2	-3
COc1ccc(-c2nn(-c3ccccc3)cc2/C=N/N2C(=O)CSC2=S)cc1	62*	-21	43*	19	2	/
C[C@@H]1CCCCO[C@@H](CN(C)C(=O)c2ccccc2)[C@H](C)CN([C@H](C)CO)C(=O)c2cc(NS(=O)(=O)c3ccc(Cl)cc3)ccc2O1	/	/	/	/	/	16
O=[N+]([O-])c1ccc(N2CCN(C(=S)Nc3ccccc3)CC2)cc1	-4	7	5	-12	0	24
Cc1ccc2occ(/C=N/NC(=O)c3ccccc3O)c(=O)c2c1	58*	6	0	42	0	2
O=c1c2c(nc3cc(-c4ccc(F)cc4)[nH]n13)CCCC2	80*	16	-10	-37	-2	?
C[C@@H]1CCCCO[C@H](CN(C)S(=O)(=O)c2ccc(F)cc2)[C@H](C)CN([C@@H](C)CO)C(=O)c2cc(NC(=O)C3CCCCC3)ccc2O1	/	/	/	/	/	22
Nc1ccc(-c2nc3cc(N)ccc3o2)cc1	25	-4	-155	16	0	-22
O=C(Nc1ccc(N2CCN(C(=O)c3ccco3)CC2)c(Cl)c1)c1cccs1	108*	-1	-69	-15	1	/
CS(=O)(=O)c1ccc(C(=O)OCc2nnc(-c3ccc(Cl)cc3)o2)cc1[N+](=O)[O-]	64*	-19	-12	12	0	/
COc1ccc2oc(C(=O)Nc3ccc(C)cn3)c(C)c2c1	11	-15	-190	2	0	-52
O=C(NC(=S)Nc1cc(C(F)(F)F)ccc1Cl)c1ccccc1	-16	-2	-120	-3	-3	/
CN(C)c1ccc(-c2nc3cc(N)ccc3o2)cc1	74*	-60*	-54	-10	-1	?
CCCCS(=O)(=O)N1CCCC(C(=O)Nc2ccc(Cl)cn2)C1 (configuration not stated)	85*	4	17	0	0	-3
O=C(Nc1ccccc1)c1nc[nH]c1C(=O)NCCNC(=O)c1[nH]cnc1C(=O)Nc1ccccc1	17	-11	-5	66*	0	/
O=C(NCC1COc2ccccc2O1)c1cc2ccccc2o1 (configuration not stated)	81*	0	-169	0	2	/
Cn1nc([N+](=O)[O-])nc1Sc1ccc(Cl)cc1	-3	7	4	5	-2	-21
CCCC(=O)Nc1ccc2c(c1)C(=O)N(C)C[C@H](OC)[C@H](C)CN(Cc1ccncc1)[C@@H](C)CO2	/	/	/	/	/	3
N#C/C(=N\Nc1ccc(Cl)cc1)C(N)=S	60*	-39	-161	61*	0	50
COc1cccc(S(=O)(=O)N2CC[C@@H]3[C@@H](CO)Nc4ccc(C#Cc5ccccc5)cc4[C@@H]32)c1	/	/	/	/	/	13
COCC(=O)N1CC(=O)N2[C@@H](CO)[C@@H](c3ccc(C#CC4CCCC4)cc3)[C@@H]2C1	/	/	/	/	/	11
CCN(CC)c1ccc(Nc2nc(N3CCOCC3)c3ccccc3n2)cc1	54*	-8	11	10	0	/
C[C@@H]1CCCCO[C@H](CN(C)C(=O)CCC(F)(F)F)[C@H](C)CN([C@H](C)CO)C(=O)c2cc(NS(=O)(=O)c3cn(C)cn3)ccc2O1	/	/	/	/	/	6
C[C@H](CO)N1C[C@H](C)[C@H](CN(C)C(=O)Cc2ccccc2)Oc2ncc(-c3cncnc3)cc2C1=O	/	/	/	/	/	13
CCCCc1ccc(-c2nc(-c3ccncc3)no2)cc1	33	6	-133	-5	-2	/
SMILES	TWEAK-Fn14 inh	KKLEB tox	HIF-2a inh	CF NFkB block	hiPSC survival	LGR2 inh
COc1ccc2c3c(n(C)c2c1)[C@H](CO)NCC31CN(Cc2cc(-c3ccccc3)on2)C1	/	/	/	/	/	-7
CCOC(=O)c1sc(NC(=O)Nc2ccc(Cl)cc2)cc1C	67*	-38	-254	48	-2	/
CC=Cc1ccc2n(c1=O)C[C@H]1[C@H](CO)[C@@H](C(=O)N3CCc4ccccc4C3)N(C(=O)COC)[C@@H]21 (mixture of isomers)	/	/	/	/	/	6
Cc1ccc2nc(Cl)c3nnnn3c2c1	-16	-20	-5	71*	30*	/
COc1ccc(-c2cc3nc4n(c(=O)c3s2)CCCCC4)cc1	31	-14	-195	-5	-1	11
COc1ccc(C(=O)Nc2cccc(/C=C/c3nc4ccccc4c(=O)[nH]3)c2)cc1	57*	-29	-51	48	0	3
COCCN=C1N[C@@H](c2cccc(C(F)(F)F)c2)C(C(=O)OC)=C(C)N1Cc1ccccc1	-7	0	6	22	-2	17
CCCC#Cc1ccc2c(c1)O[C@H](CN(C)Cc1ccccc1)[C@H](C)CN([C@@H](C)CO)S2(=O)=O	/	/	/	/	/	25
CCOc1ccc(OCCC(=O)OCC(=O)N2CCN(S(=O)(=O)c3ccc(Cl)cc3)CC2)cc1	28	-13	30	84*	0	24
O=C(N/N=C/c1ccccn1)c1ccc(NC(=O)c2cccc([N+](=O)[O-])c2)cc1	11	-2	-25	-31	0	14
Oc1c(Cl)cc(Cl)c2cccnc12	45	-26	15	20	-2	5
CO[C@H]1CN(C)C(=O)c2ccc(NC(=O)NC(C)C)cc2OC[C@H](C)N(C(=O)NC(C)C)C[C@H]1C	/	/	/	/	/	-15
CN(C(=O)c1cc(S(=O)(=O)N2CCCCC2)c[nH]1)C1CCCCC1	-3	-12	19	-3	-2	-26
CCOC(=O)CSc1n[nH]c(NC(=O)c2ccccc2)n1	27	6	3	-14	-2	4
O=C1/C(=C/c2cccnc2)SC(=S)N1C1CCS(=O)(=O)C1 (configuration not stated)	65*	-13	53*	72*	-3	?
O=C(/C=C/c1ccc(O)cc1)c1ccc(NC2=C(N3CCCCC3)C(=O)c3ccccc3C2=O)cc1	53*	-15	-62	55*	-4	-36
COCC(=O)N1[C@@H]2c3ccc(-c4ccccc4)c(=O)n3C[C@@H]2[C@@H](CO)[C@@H]1C(=O)Nc1ccccc1	/	/	/	/	/	7
CCOC(=O)Cc1csc(NC(=S)NC(=O)c2cc(OC)c(OC)c(OC)c2)n1	5	2	10	-8	0	3
S=C1Cc2ccccc2N1	72*	18	22	-7	11	24

Compound activity from PubChem.
